Only some compounds are listed: those with a hit (about 21% of all), similar ones and a draw of the others.
DT40 TDP1 no CPT = qHTS for Inhibitors of human tyrosyl-DNA phosphodiesterase 1 (TDP1): qHTS in cells in absence of CPT | DT40 Tdp1-/- hTDP1 cells, no CPT, ATP luminescence, 48 h | Potency, µM (titrated, usually from 46.2 µM), for the others: top-dose activity change, negative = growth inhibition, most hits filed as inhibitors | 420,000 compounds, 15% hits | AID 686978, 2013; further: potency means the concentration at half of the fitted maximal effect; nearly all actives have a fitted effect of over 55% in size
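Stably hTDP1-transfected Tdp1-null chicken DT40 cells were treated with library compounds minus camptothecin and grown for at least 48 hr at 37 °C, after which cellular ATP was quantified by luminescence.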
RORg inh = inhibitors of mouse ROR gamma transcriptional activity. 310,000 compounds, 5.4% hits. P51450. Drosophila S2 Gal4-RORgamma UAS-luciferase reporter, 20 h. Potency, µM (titrated, usually from 53.6 µM), inactives show at the top dose activity change, negative = inhibition, most hits filed as inhibitors. AID 2551; further: potency means the concentration at half of the fitted maximal effect; nearly all actives have a fitted effect of over 60% in size
Target sequence (P51450 whole entry, looked up, the tested form may be a part): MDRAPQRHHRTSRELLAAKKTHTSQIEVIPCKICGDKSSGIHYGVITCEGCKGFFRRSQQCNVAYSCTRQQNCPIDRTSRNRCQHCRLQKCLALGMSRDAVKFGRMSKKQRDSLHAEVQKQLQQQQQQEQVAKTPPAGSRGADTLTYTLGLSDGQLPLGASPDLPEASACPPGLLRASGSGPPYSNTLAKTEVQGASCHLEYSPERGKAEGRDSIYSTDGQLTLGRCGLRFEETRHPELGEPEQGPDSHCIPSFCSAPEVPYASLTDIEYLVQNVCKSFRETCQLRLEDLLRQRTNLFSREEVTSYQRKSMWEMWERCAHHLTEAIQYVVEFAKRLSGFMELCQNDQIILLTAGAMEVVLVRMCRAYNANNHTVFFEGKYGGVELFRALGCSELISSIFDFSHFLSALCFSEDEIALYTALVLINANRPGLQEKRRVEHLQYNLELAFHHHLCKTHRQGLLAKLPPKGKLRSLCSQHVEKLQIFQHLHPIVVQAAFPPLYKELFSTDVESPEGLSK
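Using a luciferase readout, inhibitors were identified by reduced reporter activity in Drosophila cells coexpressing a copper-inducible Gal4–ROR gamma fusion and UAS-driven Photinus luciferase, incubated 20 hr after 700 uM copper sulfate.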
IL-1B inflam inh = inhibitors of inflammasome signaling (IL-1 beta secretion); AID 743279; activity change, % at 57.5 µM; 360,000 compounds, 4.7% hits; THP-1 LPS/ATP IL-1B secretion, AlphaLISA, 16 h; stronger effect = lower value; in the data active means activity change below about -50%; inconclusive means mostly about -30% to -49%
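Secreted IL-1B measured by AlphaLISA bead assay after 16 h compound exposure of THP-1 cells; compounds (final up to 57.5 uM) added 1 h before LPS (250 ng/mL) and ATP (1.25 mM) stimulation; lower signal means less secretion.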
TDP1 cell CPT = growth inhibition of DT40 Tdp1-/-;hTDP1 cells with camptothecin (screen for TDP1 inhibitors) | Potency, µM (titrated, usually from 46.2 µM), for inactives: at the highest dose activity change, negative = growth inhibition, most hits filed as inhibitors | 420,000 compounds, 12% hits | chicken DT40 Tdp1-/-;hTDP1 cells + 20 nM CPT, ATP luminescence, 48 h; further: potency means the concentration at half of the fitted maximal effect; nearly all actives have a fitted effect of over 55% in size
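Chicken DT40 Tdp1-/- cells complemented with human TDP1, 400 cells/well, exposed to compounds plus 20 nM camptothecin for at least 48 h at 37 C; viability read as ATP content by CellTiter-Glo luminescence.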
ELG1 repair inh = blocks ELG1-dependent DNA repair in HEK293T cells; Potency, µM (top dose mostly 46.1 µM), without a hit: at the top dose activity change, negative = inhibition, actives largely listed as inhibitors; 330,000 compounds, 2.3% hits; HEK293T ELG1-luciferase reporter, luminescence, 16 h; DNA damage induced by 5-fluorouridine; further: potency means the concentration at half of the fitted maximal effect; nearly all actives have a fitted effect of over 55% in size
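Quantitative HTS, concentration-response format. 2,000 cells/well co-treated with 5-fluorouridine and compound, 16 hr in 5% CO2 at 37 °C; ONE-Glo luminescence read after 30 min.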
Gal4-VP16 FLuc = counter-screen for ROR gamma inhibitors: Gal4-VP16 reporter; Potency, µM (series often up to 53.6 µM), without a hit: top-dose activity, negative = inhibition, actives largely listed as inhibitors; Drosophila S2 Gal4-VP16 UAS-luciferase, luminescence, 20 h; 310,000 compounds, 3.5% hits;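 further: Gal4-VP16 expression switched on by copper sulfate through the metallothionein promoter; potency means the concentration at half of the fitted maximal effect; nearly all actives have a fitted effect of over 50% in size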
* hit, by the source's call; ? = inconclusive; / = no result given; [ ] = another dose, or the depositor's remark. Unless noted, the call rests on the fitted dose curve; in most records, active means well fitted curve in the direction sought with a large enough effect; inconclusive means small, poorly fitted or top-dose-only effect, or another doubt; inactive means no such curve, though single readings can be large; an effect the other way counts as inactive or inconclusive. On the % scale 0 is the no-effect control and ±100 the full control effect.

SMILES	DT40 TDP1 no CPT	RORg inh	IL-1B inflam inh	TDP1 cell CPT	ELG1 repair inh	Gal4-VP16 FLuc
CCC(c1nnnn1Cc1ccccc1)N1CCC(n2c(=O)[nH]c3ccccc32)CC1 (stereo unspecified)	4.6µM*	/	-5	5.8µM*	/	/
Oc1c(Cl)c(Cl)c(Cl)c(Cl)c1Cl	21µM*	?	-11	?	/	?
C=C[C@@H]1CN2CC[C@H]1C[C@H]2[C@H](O)c1ccnc2ccccc12	/	3%[10 µM]	/	/	/	-9%
Cc1ccnc(SCc2nc3ccccc3s2)n1	-12%	?	7	2%	?	3%
Oc1ccc(-[n+]2c(-c3ccccc3)cc(-c3ccccc3)cc2-c2ccccc2)cc1	0.65µM*	/	-95*	1.2µM*	?	/
CCOc1ccc(N2CC(c3nc4ccccc4n3CCC3CCCCC3)CC2=O)cc1 (stereo unspecified)	5.2µM*	/	/	7.3µM*	/	/
Cc1ccc2nc(N3CCC(C(=O)N4CCC5(CC4)OCCO5)CC3)sc2c1	?	35%	-2	?	?	15%
Cc1ccc(-n2nc3c(=O)n(CC(=O)NCC(C)c4ccccc4)nc(C)c3c2C)cc1 (stereo unspecified)	?	/	/	21µM*	/	/
COC(=O)C1=C(c2cc3ccccc3o2)C[C@@H]2CC[C@H]1N2C(=O)NCCO	-26%	/	-8	-12%	/	/
C/C=C1/C[C@@H](C)[C@@](C)(O)C(=O)OCC2=CCN3CC[C@@H](OC1=O)[C@@H]23	/	-24%	/	/	/	-9%
O=C(/C=C/c1ccccc1)c1c(O)n(CCc2ccccc2)c(=O)[nH]c1=O	2.6µM*	-33%[10 µM]	-23	5.2µM*	?	22%
COc1cc2c(cc1OC)C13CCN4CC5=CCOC(CC(=O)O)C(C5CC41)C3N2 (stereo unspecified)	-18%	/	3	-28%	/	/
CCCC1(CCC)C(=O)NC(=Nc2ccccc2)NC1=O	-12%	1%	-1	-14%	4%	-8%
C[C@H]1CN([C@@H](C)CO)C(=O)CCCn2nncc2CO[C@@H]1CN(C)C(=O)Oc1ccccc1	2%	/	23	-13%	/	/
O=C(O)CCCO	-22%[92.5 µM]	/	/	16%[92.5 µM]	/	/
COCCCN1CCN(c2nnc3n2-c2sc(Br)cc2C(c2ccccc2Cl)=NC3)CC1	?	-3%	-2	?	7%	-10%
O=C1NC(=O)N(CCc2ccc(F)cc2)C(=O)/C1=C/c1cccs1	16µM*	-20%	-97*	16µM*	-13%	-9%
O=C(c1ccc2c(c1)OCO2)C1CCCN(Cc2c(F)cccc2Cl)C1 (stereo unspecified)	?	4%	-14	-28%	7%	2%
CCC1(O)CCC2C3CCC4=CC(=O)CCC4C3CCC21CC (stereo unspecified)	21µM*	/	16	23µM*	/	/
COc1ccc(NC(=O)C2Cc3c(-c4cccc(C(C)=O)c4)ccnc3O2)cc1OC (stereo unspecified)	4.1µM*	/	4	3.3µM*	/	/
ClCBr	/	-18%	/	/	/	-13%
Cc1ccc(S(=O)(=O)NC(=O)NC2CCCC2)cc1	-1%	18%	/	5%	/	5%
CC(C)=CCCC1(C)C=Cc2c(O)c3c(c(CC=C(C)C)c2O1)OC12C(=CC4CC1C(C)(C)OC2(C/C=C(/C)C(=O)O)C4=O)C3=O (stereo unspecified)	1µM*	3.2µM*	/	0.92µM*	/	5µM*
O=c1c2ccccc2nc(/C=C/c2ccc(O)cc2)n1-c1cccc(O)c1	?	-22%	24	?	?	3%
CCCCN1C(=O)NC(=O)C2(Cc3cc(C)ccc3N(C)C2)C1=O (stereo unspecified)	13µM*	0%	9	?	9%	-15%
SMILES	DT40 TDP1 no CPT	RORg inh	IL-1B inflam inh	TDP1 cell CPT	ELG1 repair inh	Gal4-VP16 FLuc
CC(C)[C@H]1C(=O)O[C@H](C(C)C)C(=O)N(C)[C@@H](C(C)C)C(=O)O[C@H](C(C)C)C(=O)N(C)[C@@H](C(C)C)C(=O)O[C@H](C(C)C)C(=O)N1C	4.1µM*	?	-8	3.3µM*	?	?
NC(Cc1ccc(Cl)cc1)c1csc(Nc2ccccn2)n1 (stereo unspecified)	13µM*	/	-66*	15µM*	/	/
CC(C)c1ccc(C(=O)N2CCCC(c3cc(C(=O)Nc4ccccc4Cl)no3)C2)cc1 (stereo unspecified)	5.8µM*	/	36	15µM*	/	/
CC[C@H]1CN(C)CCc2c([nH]c3ccccc23)C(=O)C[C@@H]1/C(=C\OC)C(=O)OC	-19%	/	-7	29µM*	/	/
COc1ccc(N2C(=O)CC(N3CCC(n4c(=O)[nH]c5ccccc54)CC3)C2=O)cc1 (stereo unspecified)	?	9%	31	?	0%	0%
CCC(=O)OC1CCC2C3CCC4=CC(=O)CC[C@@]4(C)C3CC[C@]12C (stereo partly specified)	?	36%	/	?	/	-18%
Cc1ccc(S(=O)(=O)N2CC3CC(C2)c2cccc(=O)n2C3)cc1 (stereo unspecified)	-13%	4%	2	-13%	4%	-11%
O=C(COc1ccccc1[N+](=O)[O-])N1CCN(CCc2ccccn2)CC1	4%	/	/	-3%	/	/
CCOP(=O)(OCC)C(Nc1cc(Cl)cc(Cl)c1)c1cccc(O)c1 (stereo unspecified)	?	26%	?	?	-9%	3%
Nc1ccc([N+](=O)[O-])cc1[N+](=O)[O-]	/	2%	/	/	/	6%
S=C(S)N1CCCC1	0.053µM*	?	5	0.06µM*	17%	0.32µM*
COc1c(C)cc(Br)cc1C(=O)Nc1ccc(-c2nc3ncccc3o2)cc1	4.6µM*	/	/	6.5µM*	/	/
CN(Cc1ccccc1)C(=O)c1cccc(NC(=O)Cc2ccc([N+](=O)[O-])cc2)c1	15µM*	/	?	23µM*	?	/
Nc1nc(N)nc(NC2CC2)n1	-8%	-2%	/	17%	/	-2%

Screening results deposited in PubChem by National Center for Advancing Translational Sciences (NCATS).
